# Rows were chosen to be rich in hits. Some 8.7% of all compounds tested hit in one or more screens of this group.
# HP1b chromo inh = inhibitors of HP1-beta chromodomain binding to methylated histone tails; AID 540317; P83916; Potency, µM (highest dose often 114 µM), actives largely listed as inhibitors; AlphaScreen HP1-beta / biotin-H3K9me3 peptide binding; 390,000 tested, 0.56% active; further: nearly all actives have a fitted effect of over 70% in size
#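 AlphaScreen: HP1-beta (50 nM) preformed 30 min with biotin-H3(1-18)K9me3 peptide (50 nM) in PBS pH 7.4, 0.01% Tween-20. Compound added for 30 min at RT, then streptavidin donor/nickel chelate acceptor beads (10 ug/mL) for 30 min.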
# Sfp inh = inhibitors of Bacillus subtilis Sfp phosphopantetheinyl transferase; 310,000 tested, 3.5% active; Biochemical Sfp PPTase activity, qHTS; Potency, µM, most hits filed as inhibitors; Q9F4F7;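 further: the enzyme is Sfp with the accession as filed and its product quenches rhodamine fluorescence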
#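 Reaction rates are the 30-min fluorescence difference (ex 525, em 598 nm) in wells containing 15 nM Sfp, 5 uM rhodamine-CoA and 12.5 uM BHQ-2-YbbR at pH 7.6 with 10 mM MgCl2.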
# 12-LOX inh = blocks human arachidonate 12S-lipoxygenase. purified 12hLO, xylenol orange hydroperoxide absorbance. Potency, µM (doses to about 108 µM), hits mostly inhibitors. P18054. 580,000 tested, 1.1% active
# Target sequence (P18054 whole entry, looked up): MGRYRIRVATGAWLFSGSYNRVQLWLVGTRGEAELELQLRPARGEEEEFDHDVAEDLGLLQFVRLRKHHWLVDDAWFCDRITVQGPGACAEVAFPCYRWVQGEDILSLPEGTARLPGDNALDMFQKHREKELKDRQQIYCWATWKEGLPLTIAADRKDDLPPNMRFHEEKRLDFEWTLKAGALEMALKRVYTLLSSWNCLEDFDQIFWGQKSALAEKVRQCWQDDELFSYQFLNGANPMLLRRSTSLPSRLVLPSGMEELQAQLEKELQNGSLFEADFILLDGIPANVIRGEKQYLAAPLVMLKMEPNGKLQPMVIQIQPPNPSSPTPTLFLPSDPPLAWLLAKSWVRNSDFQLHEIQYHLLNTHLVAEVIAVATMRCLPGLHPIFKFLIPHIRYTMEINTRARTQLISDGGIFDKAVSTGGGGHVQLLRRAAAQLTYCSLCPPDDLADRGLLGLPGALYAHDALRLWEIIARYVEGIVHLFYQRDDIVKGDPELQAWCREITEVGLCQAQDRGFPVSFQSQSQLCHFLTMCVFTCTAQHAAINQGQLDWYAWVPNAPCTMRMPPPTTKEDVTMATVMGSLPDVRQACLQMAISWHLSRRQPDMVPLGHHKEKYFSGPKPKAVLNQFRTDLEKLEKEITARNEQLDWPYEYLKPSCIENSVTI
#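 Hydroperoxide product was detected by ferrous iron/xylenol orange as the 573 to 405 nm absorbance ratio. Arachidonic acid at 40 uM (final) was turned over for 30 min at room temperature by 150 nM human 12hLO, pH 7.0 Hepes buffer, after 15 min compound preincubation.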
# JMJD2A Tudor = blocks the human JMJD2A Tudor domain; Potency, µM (top dose mostly 114 µM), usual class: inhibitors; AlphaScreen JMJD2A-Tudor / H3K4me3 peptide binding; 390,000 tested, 4.4% active; O75164; further: nearly all actives have a fitted effect of over 50% in size
# G9a block = inhibitors of human histone lysine methyltransferase G9a; G9a H3K9 monomethylation, AlphaScreen, 2 h; Potency, µM (titrated, usually from 102 µM), actives largely listed as inhibitors; AID 504332; 350,000 tested, 8.8% active; Q96KQ7; further: nearly all actives have a fitted effect of over 75% in size
#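 AlphaScreen read-out: biotin-H3K9 peptide (500 nM) methylation by 20 nM enzyme with 20 uM SAM, 2 h at room temperature after 15 min compound preincubation; anti-monomethyl H3K9 antibody plus donor/acceptor beads, 10 min dark.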
# BAZ2B block = blocks human BAZ2B; AlphaScreen BAZ2B-H3K14Ac peptide displacement; Potency, µM (doses to about 114 µM), hits mostly inhibitors; 360,000 tested, 4.4% active; further: nearly all actives have a fitted effect of over 60% in size
#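 Multi-concentration screen (max 110 uM) measuring displacement of acetylated histone H3 peptide from BAZ2B by AlphaScreen, using 50 nM protein, 50 nM peptide and 10 ug/mL streptavidin donor plus Ni-chelate acceptor beads.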
# Numbers stand for hits; 0 = inactive; ? = inconclusive; - = no result given; [ ] = remark or other dose. The call rests on the fitted dose curve; in most records, active means well fitted curve in the direction sought with a large enough effect; inconclusive means small, poorly fitted or top-dose-only effect, or another doubt; inactive means no such curve, though single readings can be large; an effect the other way counts as inactive or inconclusive.
SMILES,HP1b chromo inh,Sfp inh,12-LOX inh,JMJD2A Tudor,G9a block,BAZ2B block
Cc1ccc(NC(=O)c2ccc3c(Cl)c4c(nc3c2)CCCC4)cc1F,-,-,0,-,-,-
O=C(COC(=O)c1cc(-c2ccc(Cl)s2)nc2ccccc12)NCc1ccco1,0,13µM,?,0,?,0
COCCN1Cc2ccc(Nc3ccc(OC)cc3)nc2C(C)(C(=O)Nc2ccccc2)C1 (centres undefined),-,-,0,-,-,-
CCOc1ccc2c(c1)cc(C(=O)NCCOC)n2C,-,-,0,-,-,-
COc1ccc(N2C(=O)[C@@H]3[C@H](C2=O)[C@H]2c4ccccc4C=CN2[C@@H]3C(=O)Nc2ccccc2)cc1,0,0,?,?,8.9µM,0
CCc1cc(C(=O)O)sc1-c1ccc(C)cc1,-,-,0,-,-,-
COc1ccccc1NC(=O)CN1CCSc2ccccc21,0,0,0,0,?,0
CCCc1ccc(/C=C2\C(=O)c3ccccc3C(O)=C2C(=O)OCC)cc1,-,2.82µM,-,-,5.62µM,20µM
Cc1oc(-c2ccccc2)nc1C(=O)NCC(C)(C)N1CCOCC1,-,-,0,-,-,-
CCN1C(=O)C2(CCN(S(=O)(=O)c3c(C)nn(C)c3C)CC2)c2ccccc21,-,-,0,-,-,-
O=C1NCCCCCCN(Cc2ccncc2)[C@@H]2CN(C(=O)Nc3ccccc3)CC[C@@H]12,-,-,0,-,-,-
COc1ccc(NC(=O)c2ccc3c(c2)N(C(=O)c2ccc(F)cc2)CC3)cc1,-,-,0,-,-,-
CCCN(CCO)Cc1ccc2ccccc2c1,0,0,0,0,0,0
O=C(Nc1cnc2ccccc2c1)c1cccnc1,0,0,0,0,0,0
CC(C)(C)C1CCC2(CC1)NC(=S)N(c1ccccc1)N2 (centres undefined),0,?,0,0,7.9µM,0
COc1ccc(-c2csc(NC(=O)CN3C(=O)NC4(CCCC4)C3=O)n2)c(OC)c1,0,-,0,0,50µM,0
O=C(O)Cc1nc(-c2cccnc2)sc1-c1ccc(Br)cc1,0,0,28µM,0,?,0
CCc1cc(=O)oc2c(C)c(OC(C)C(=O)NCc3ccncc3)ccc12 (centres undefined),-,-,0,-,-,-
CCc1sc(/C=C(/C#N)C(N)=S)cc1[N+](=O)[O-],?,2.82µM,?,?,12.6µM,?
COc1ccc(/C(=N/Nc2ncnc3ccccc23)C(=O)O)cc1,0,63.1µM,0,?,?,0
CC1=C([N+](=O)[O-])C(c2ccc(Cl)cc2)NC(=O)N1C (centres undefined),0,0,0,20µM,-,0
Fc1cccc(CCN2C(=S)NC[C@@H]2CC2CCCCC2)c1,0,0,40µM,0,0[12.7 µM],0
CC(C)c1ccc2c(c1)C(c1ccc(N3CCOCC3)cc1)=NNC(c1cccs1)=N2,0,0,0,?,45µM,?
CCOC(=O)C1=C(c2ccccc2)OC(N)=C(C#N)C1c1ccco1 (centres undefined),0,0,0,0,44.7µM,0
CCc1ccccc1NC(=O)c1cc(-c2ccc(OC)cc2)on1,0,0,0,0,0,0
SMILES,HP1b chromo inh,Sfp inh,12-LOX inh,JMJD2A Tudor,G9a block,BAZ2B block
Cc1ccc(SCC2=NN(c3nc(C)cc(C)n3)C(=O)C2)cc1,0,0,0,0,0,0
Cc1ccc(S(=O)(=O)Nc2ccc(N(C)C)cc2)cc1,?,0,0,56µM,0,35µM
CSc1oc(-c2ccccc2)nc1S(=O)(=O)c1ccc(C)cc1,0,0,0,0,56µM,0
CC(=O)Nc1cccc2nc(CN3CCN(C(C)C)C(CCO)C3)ccc12 (centres undefined),-,-,0,-,-,-
COC(=O)c1cn(C)c2ccc(S(=O)(=O)N3CCOCC3)cc2c1=O,0,0,0,0,0,0
Cc1cccc(CS(=O)CCC(=O)Nc2ccccc2)c1 (centres undefined),-,-,0,-,-,-
COc1ccc(/C=N/Nc2cc(N3CCCC3)nc(N3CCCC3)n2)cc1,0,50.1µM,?,?,22.4µM,?
COc1ccc(Nc2nc(C(=O)N(CCO)Cc3ccccc3)cs2)cc1,0,0,?,0,44.7µM,50.1µM
Cc1cc(CNCCN(C)C)c(C)n1-c1cc(S(=O)(=O)N2CCOCC2)ccc1N1CCCC1,0,-,0,8.9µM,-,-
O=C1CC(c2ccccc2)c2ccc(O)cc2O1 (centres undefined),0,0,0,0,0,0
Cc1ccc(C2=CC(c3c(F)cccc3Cl)n3ncnc3N2)cc1 (centres undefined),-,-,0,-,-,-
COC(=O)C(C)Sc1nc2c([nH]c3ccccc32)c(=O)n1C (centres undefined),0,50µM,0,0,?,0
S=c1[nH]nc(COc2ccc(Cl)cc2)n1Cc1ccccc1,0,0,0,0,?,0
O=c1nc(Nc2ccc(OCc3ccccc3)cc2)sc2ncccc12,0,0,0,0,50µM,0
CCc1nn(-c2ccccc2)c(=S)c2ccccc12,0,0,0,?,14µM,?
O=C(COCc1cc(-c2ccc(F)cc2)on1)Nc1cccc(O)c1,-,-,0,-,-,-
COc1cc(NC(=O)CSc2nncn3c2cc2oc(C)cc23)cc(OC)c1,-,-,0,-,-,-
C/C(=C\C(=O)c1ccc(C)o1)Nc1ccc2c(c1)OCO2,0,0,?,?,?,?
CCOc1ccc(C2=Cc3cc(OC)c(OC)cc3C(=C(Cl)Cl)O2)cc1,-,0,-,-,7.1µM,?
COc1c(Cl)cc(C(=O)NN)cc1Cl,0,50µM,0,0,-,0
COc1cccc2[nH]c(C(=O)Nc3ccc4c(c3)OCCO4)cc12,-,-,0,-,-,-
CSc1ccc(CCNC(=O)CSc2ccsc2[N+](=O)[O-])cc1,0,0,0,0,0,0
O=C(Oc1nsnc1N1CCOCC1)N1CCOCC1,0,0,0,0,0,0
COc1ccc2sc(-c3ccccc3OC)c(C#Cc3cncn3C)c2c1,0,-,0,40µM,-,-
Cc1cccc(OCC2(CNCC3CCCC3)C[C@@H](O)[C@@H](O)C2)n1 (some centres undefined),-,-,0,-,-,-
SMILES,HP1b chromo inh,Sfp inh,12-LOX inh,JMJD2A Tudor,G9a block,BAZ2B block
CC(C)CCN1CCC(CN2CCNC(=O)C2=O)CC1,0,-,?,89.1µM,-,-
CCOC(=O)c1ccc(-n2c(CN3CCC(O)CC3)nc3ccc([N+](=O)[O-])cc3c2=O)cc1,0,17.8µM,0,0,12.6µM,?
CCOC(=O)C1=C(C)N(Cc2ccc(C(=O)N3CCCCC3)cc2)C(=O)CC1c1cccc(C)c1 (centres undefined),-,-,0,-,-,-
O=c1cc(CN2CCc3ccccc3C2)nc2sccn12,0,0,0,0,79µM,0
Cc1ccc(NC(=S)NCCc2c[nH]c3ccccc23)cc1,0,0,?,?,0[0.501 µM],?
O=C(CN1N=C(c2ccccc2)c2cc(Cl)ccc2S1(=O)=O)Nc1ccc(F)cc1F,-,-,0,-,-,-

# Screening results: PubChem, National Center for Advancing Translational Sciences (NCATS)
